Shown are actives, neighbours in structure and some others; about 7.9% of the full set was active somewhere.
HT1080-NT tox: kills 2HG-producing HT-1080-NT fibrosarcoma cells; HT-1080-NT fibrosarcoma viability, CellTiter-Glo ATP luminescence, 48 h; Potency, µM (doses to about 46.1 µM), for the others: at the highest dose activity, negative = less viability, usual class: cytotoxic; 1.6% of 360,000 active;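 further: NT is the 2HG producing partner of a matched IDH1 knockdown line; 0% = DMSO-treated cells and -100% = media-only wells without cells; nearly all actives have a fitted effect of over 55% in size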
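A 48-hour cytotoxicity screen used HT-1080-NT cells plated 2 hours before compound delivery. ATP-based CellTiter-Glo luminescence measured viability, normalized to DMSO and no-cell controls.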
SW480 rereplic: DNA re-replication induction in SW480 cells. 1.8% of 340,000 active. Potency, µM (titrated, usually from 46.1 µM), inactives show at the top dose re-replication activation, usual class: activators. SW480 DNA re-replication, Hoechst DNA content imaging, 48 h. AID 624297; further: % of control where 0% means no effect; nearly all actives have a fitted effect of over 55% in size
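250 cells/well; 23 nL cpd via pin tool; 48 hr, 37 C, 5% CO2; Hoechst 40 min; imager read of total nuclear intensity, ex 405/em 500-530 nm.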
KB-3-1 cytotox: kills parental KB-3-1 adenocarcinoma cells. KB-3-1 viability, CellTiter-Glo ATP luminescence, 72 h. Potency, µM (series often up to 46.1 µM), most hits filed as cytotoxic. 1.4% of 400,000 active. AID 1347075; further: on the % scale 0 is the no-effect control and ±100 the full control effect; nearly all actives have a fitted effect of over 60% in size
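Parental KB-3-1 adenocarcinoma cells in phenol-red-free DMEM with 10% FBS were pin-treated with compounds at several concentrations, incubated 72 h at 37 °C, and viability read by CellTiter-Glo luminescence; concentration-effect curves were fitted after normalization.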
HT1080 IDH1KD tx: HT-1080 IDH1 knockdown cell toxicity (counter line). HT-1080 IDH1 knockdown viability, ATP luminescence, 48 h. Potency, µM (highest dose often 46.1 µM), inactives show at the highest dose activity, negative = toxicity, hits mostly cytotoxic. 2% of 360,000 active;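 further: 0% = DMSO wells and -100% = cell-free medium wells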
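In this qHTS, HT-1080 cells depleted of IDH1 are exposed for 48 h at 37 °C to compound titrations. Toxicity is scored from CellTiter-Glo luminescence, with DMSO as full viability and medium alone as none.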
MCF10A rerep: DNA re-replication induction in MCF 10a cells; MCF 10A DNA re-replication, Hoechst nuclear intensity, 48 h; Potency, µM (series often up to 46.1 µM), inactives show at the highest dose activity, positive = re-replication, hits mostly activators; 2.9% of 350,000 active; AID 624296; further: % of control where 0% means no effect; nearly all actives have a fitted effect of over 50% in size
KB-V1 cytotox: KB-V1 MDR subline cytotoxicity; KB-V1 MDR cells viability, CellTiter-Glo, 72 h; Potency, µM (titrated, usually from 46.1 µM), usual class: cytotoxic; 3.4% of 400,000 active; further: on the % scale 0 is the no-effect control and ±100 the full control effect; nearly all actives have a fitted effect of over 60% in size
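In this primary screen, KB-V1 cells overexpressing P-gp are incubated with library compounds (lowest to highest concentration) for 72 h at 37 degrees C before a luminescent ATP viability read.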
The depositor's hits bear a star; i = inactive; ? = inconclusive; · = not tested or not shown; ! = a repeat was not active; [ ] = remark or other dose. The call rests on the fitted dose curve; in most records, active means well fitted curve in the direction sought with a large enough effect; inconclusive means small, poorly fitted or top-dose-only effect, or another doubt; inactive means no such curve, though single readings can be large; an effect the other way counts as inactive or inconclusive. Potency means the concentration at half of the fitted maximal effect.

SMILES	HT1080-NT tox	SW480 rereplic	KB-3-1 cytotox	HT1080 IDH1KD tx	MCF10A rerep	KB-V1 cytotox
Fc1ccc(NC(=S)NN=Cc2ccccc2Cl)cc1	-22%	?	i	-18%	11%	i
COc1ccc(C2CC(c3ccccc3)=NN2c2ccc(S(N)(=O)=O)cc2)cc1 (centres undefined)	?	16µM*	i	?	0.58µM*	?
Cc1nc2c3cc(F)ccc3n(Cc3ccccc3F)c2s1	21µM*	?	?	18µM*	105%	?
O=C(CN(Cc1cccs1)S(=O)(=O)c1ccc(S(=O)(=O)NC2CCCCC2)cc1)Nc1ccccc1	-9%	29%	?	-26%	?	13µM*
CCCCOc1ccccc1C(=O)N(Cc1cccc(F)c1)C1CCS(=O)(=O)C1 (centres undefined)	·	·	i	·	·	i
CS(=O)(=O)Nc1cccc(C(=O)CC2(O)C(=O)Nc3ccc(Br)cc32)c1 (centres undefined)	0%	?	i	0%	8.2µM*	i
Cc1cccc2nc(CSc3nc4ccccc4o3)cn12	2%	4%	?	28%	23%	16µM*
COc1ccccc1C=NN=C(NN=Cc1ccccc1OC)NN=Cc1ccccc1OC	?	?	?	?	26%	21µM*
CCc1nc2ccccc2n1Cc1ccccc1OC	-20%	-6%	?	-1%[9.24 µM]	3%	15µM*
Cc1cc2nnc(SCC(=O)NCc3cccs3)n2c2ccccc12	13%	-7%	i	11%	8%	i
Cc1c(Cl)cccc1-c1ccc(C(=O)Nc2ccc(F)cc2)o1	·	·	i	·	·	i
COCCCNC(=O)c1c(NC(=O)c2nc(S(C)(=O)=O)ncc2Cl)sc2c1CCCC2	·	·	i	·	·	i
Cc1cccc(NS(=O)(=O)c2cc(C(=O)OC(C)C(=O)NCc3ccc4c(c3)OCO4)ccc2C)c1 (centres undefined)	-11%	15%	i	-15%	17%	15µM*
COc1ccccc1-c1cc(C(=O)NCCc2ccccc2)no1	-23%	?	?	?	15µM*	12µM*!
O=C(Nc1ccccc1Cl)c1ccc(=O)[nH]n1	9%	?	7.3µM*	15%	9%	8.2µM*
O=C(CN1C(=O)NC2(CCCC2)C1=O)Nc1nc2ccccc2[nH]1	11%	6%	?	0%	-1%	i
CCOc1ccc2nc(NCCNC(=O)Nc3cccc(C)c3)c(C#N)cc2c1	?	9.2µM*	?	?	?	?
CCOc1ccc(C(=O)NC2C(=O)N3C(C(=O)O)=C(COC(C)=O)CSC23)cc1OCC (centres undefined)	-2%	-9%	i	-6%	16µM*	i
CC1CC(OC(=O)c2ccccc2O)CC(C)(C)C1 (centres undefined)	·	-6%	·	·	1%	·
CCCCCc1nc2sc3c(c2c(=O)n1NC(=O)c1ccc([N+](=O)[O-])cc1)CC(C)(C)OC3	5.8µM*	-43%	i	5.8µM*	?	?
O=C(/C=C/c1ccc(Cl)cc1)c1cccnc1	-20%	?	?	?	?	?
CCOC(=O)c1sc2nc(-c3cccnc3)ccc2c1N	-2%	17%	i	-7%	?	i
O=S1(=O)CC(N2CCCCC2)CN1CCc1ccccc1 (centres undefined)	24%	·	i	18%	·	i
CCCCCCCNC1=CC(=O)CC(c2ccccc2)C1 (centres undefined)	?	?	7.3µM*	16µM*	18µM*	?

High-throughput results: PubChem BioAssay, National Center for Advancing Translational Sciences (NCATS)
